Reference: PMC7862700, “An all-to-all approach to the identification of sequence-specific readers for epigenetic DNA modifications on cytosine”

Legend:
Assay in all cases: DAPPL (digital affinity profiling via proximity ligation, sequencing); 10 mM Tris-HCl pH 7.5, 50 mM NaCl, 1 mM DTT, 4% glycerol, room temperature, 30 min; GST-TFs on glutathione beads, 16-mer random dsDNA library, 0.1% formaldehyde crosslink after washing; high values mean tight binding
Conditions in all cases: protein: recombinant; tags: N-terminal GST; dsDNA, one strand shown
FLI1 = target: T1, FLI1 (Homo sapiens, UniProt Q01543 1-452)
T1 sequence: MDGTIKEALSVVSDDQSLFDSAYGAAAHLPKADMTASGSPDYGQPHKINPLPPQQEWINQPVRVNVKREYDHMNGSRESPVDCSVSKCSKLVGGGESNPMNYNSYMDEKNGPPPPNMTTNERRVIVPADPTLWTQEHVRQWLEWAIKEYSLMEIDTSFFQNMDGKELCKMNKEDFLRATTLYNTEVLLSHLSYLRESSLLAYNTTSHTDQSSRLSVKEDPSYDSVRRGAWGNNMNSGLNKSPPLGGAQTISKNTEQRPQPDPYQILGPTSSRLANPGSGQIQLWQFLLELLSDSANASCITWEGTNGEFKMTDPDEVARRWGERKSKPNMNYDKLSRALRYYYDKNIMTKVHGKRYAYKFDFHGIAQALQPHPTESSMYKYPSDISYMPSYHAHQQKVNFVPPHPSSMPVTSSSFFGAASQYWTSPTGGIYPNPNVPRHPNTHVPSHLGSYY
Outline: (§1)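 Pools were built from human transcription factors expressed in yeast as GST fusions, captured on glutathione beads and DNA-barcoded, along with a tag-only sample. Incubation with 200 nmole of a 16-mer random double-stranded DNA library lasted 30 min at room temperature in Tris/NaCl/DTT/glycerol buffer, and was followed by washing, 0.1% formaldehyde crosslinking, proximity ligation, PCR amplification and Illumina NextSeq500 sequencing. Binding signal is the quotient of each hexamer's read frequency for a factor and its frequency for the tag-only sample.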

ELK1 = target: T2, ELK1 (Homo sapiens, UniProt P19419 1-428)
T2 sequence: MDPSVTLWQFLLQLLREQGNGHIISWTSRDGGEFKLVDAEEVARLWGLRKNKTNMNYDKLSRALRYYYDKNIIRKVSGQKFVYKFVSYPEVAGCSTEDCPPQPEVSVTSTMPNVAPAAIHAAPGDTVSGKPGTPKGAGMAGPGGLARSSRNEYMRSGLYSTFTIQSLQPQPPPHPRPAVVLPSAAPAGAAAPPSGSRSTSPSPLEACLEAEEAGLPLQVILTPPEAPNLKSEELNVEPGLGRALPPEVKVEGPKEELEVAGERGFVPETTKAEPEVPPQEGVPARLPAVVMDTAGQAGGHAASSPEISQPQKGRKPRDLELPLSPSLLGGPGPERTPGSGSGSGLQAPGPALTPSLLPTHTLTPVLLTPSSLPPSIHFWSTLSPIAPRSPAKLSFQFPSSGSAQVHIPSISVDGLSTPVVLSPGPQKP
Outline: as §1

GABPA = target: T3, GABPA (Homo sapiens, UniProt Q06546 1-454)
T3 sequence: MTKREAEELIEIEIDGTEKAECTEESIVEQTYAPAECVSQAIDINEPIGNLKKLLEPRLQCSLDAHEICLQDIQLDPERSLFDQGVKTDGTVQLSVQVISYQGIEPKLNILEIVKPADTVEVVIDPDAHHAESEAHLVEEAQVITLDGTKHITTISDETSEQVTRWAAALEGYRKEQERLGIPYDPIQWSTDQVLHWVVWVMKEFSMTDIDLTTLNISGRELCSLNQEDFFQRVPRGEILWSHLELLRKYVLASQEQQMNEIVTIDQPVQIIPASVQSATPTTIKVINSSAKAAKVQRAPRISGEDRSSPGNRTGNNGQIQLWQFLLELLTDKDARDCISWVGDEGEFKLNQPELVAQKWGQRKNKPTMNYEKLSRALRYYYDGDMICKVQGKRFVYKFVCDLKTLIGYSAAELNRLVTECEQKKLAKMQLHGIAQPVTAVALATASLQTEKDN
Outline: as §1

ERG = target: T4, ERG (Homo sapiens, UniProt P11308 1-479)
T4 sequence: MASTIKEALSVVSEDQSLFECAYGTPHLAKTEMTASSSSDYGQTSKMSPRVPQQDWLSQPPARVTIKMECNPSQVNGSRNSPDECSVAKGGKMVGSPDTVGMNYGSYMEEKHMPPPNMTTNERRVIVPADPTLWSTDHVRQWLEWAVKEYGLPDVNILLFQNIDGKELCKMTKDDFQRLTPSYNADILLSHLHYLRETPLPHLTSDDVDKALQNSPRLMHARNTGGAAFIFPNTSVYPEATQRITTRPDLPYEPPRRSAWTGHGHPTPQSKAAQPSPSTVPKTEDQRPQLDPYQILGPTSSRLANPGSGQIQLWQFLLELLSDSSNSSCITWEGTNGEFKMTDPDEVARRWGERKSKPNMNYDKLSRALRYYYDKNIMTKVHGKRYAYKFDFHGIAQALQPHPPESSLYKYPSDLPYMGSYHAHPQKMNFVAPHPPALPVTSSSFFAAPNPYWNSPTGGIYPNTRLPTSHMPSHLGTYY
Outline: as §1

ELF1 = ELF1 (Homo sapiens, UniProt P32519 1-619)
Sequence of ELF1 (P32519 whole entry): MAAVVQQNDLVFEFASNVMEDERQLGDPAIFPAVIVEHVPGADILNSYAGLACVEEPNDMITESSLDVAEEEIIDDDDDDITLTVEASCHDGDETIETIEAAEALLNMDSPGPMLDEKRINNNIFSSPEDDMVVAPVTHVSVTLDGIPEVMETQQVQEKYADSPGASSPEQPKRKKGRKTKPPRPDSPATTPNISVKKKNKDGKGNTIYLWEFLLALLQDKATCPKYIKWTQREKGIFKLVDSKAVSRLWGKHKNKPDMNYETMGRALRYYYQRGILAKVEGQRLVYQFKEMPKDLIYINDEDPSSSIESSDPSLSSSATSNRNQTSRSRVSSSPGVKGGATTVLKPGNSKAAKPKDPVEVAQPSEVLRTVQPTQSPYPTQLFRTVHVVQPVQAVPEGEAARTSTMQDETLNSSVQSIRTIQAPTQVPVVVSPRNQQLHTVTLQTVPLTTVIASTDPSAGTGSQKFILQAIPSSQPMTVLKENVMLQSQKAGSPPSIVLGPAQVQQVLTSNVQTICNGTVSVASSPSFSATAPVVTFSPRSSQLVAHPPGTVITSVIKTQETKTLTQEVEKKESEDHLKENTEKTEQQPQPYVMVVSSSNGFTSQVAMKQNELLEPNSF
Outline: as §1

EHF = target: T5, EHF (Homo sapiens, UniProt Q9NZC4 1-300)
T5 sequence: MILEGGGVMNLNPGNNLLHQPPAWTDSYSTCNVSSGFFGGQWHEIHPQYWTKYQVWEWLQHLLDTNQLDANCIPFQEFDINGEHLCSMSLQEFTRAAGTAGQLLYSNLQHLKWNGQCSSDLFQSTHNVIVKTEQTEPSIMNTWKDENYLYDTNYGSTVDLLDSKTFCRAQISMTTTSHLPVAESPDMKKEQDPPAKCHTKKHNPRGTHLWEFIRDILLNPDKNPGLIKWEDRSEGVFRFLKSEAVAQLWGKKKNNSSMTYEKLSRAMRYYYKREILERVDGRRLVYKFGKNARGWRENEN
Outline: as §1

SPI1 = SPI1 (Homo sapiens, UniProt P17947 1-270)
Outline: as §1

SPIB = SPIB (Homo sapiens, UniProt Q01892 1-262)
Sequence of SPIB (Q01892 whole entry): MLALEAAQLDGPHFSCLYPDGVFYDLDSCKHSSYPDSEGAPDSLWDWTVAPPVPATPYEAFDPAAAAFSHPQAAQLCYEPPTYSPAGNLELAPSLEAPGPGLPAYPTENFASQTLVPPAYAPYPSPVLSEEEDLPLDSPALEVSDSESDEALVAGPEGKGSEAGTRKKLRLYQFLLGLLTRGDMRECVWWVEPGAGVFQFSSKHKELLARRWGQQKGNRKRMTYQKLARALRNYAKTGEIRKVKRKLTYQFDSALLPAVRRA
Outline: as §1

ELK3 = target: T6, ELK3 (Homo sapiens, UniProt P41970 1-407)
T6 sequence: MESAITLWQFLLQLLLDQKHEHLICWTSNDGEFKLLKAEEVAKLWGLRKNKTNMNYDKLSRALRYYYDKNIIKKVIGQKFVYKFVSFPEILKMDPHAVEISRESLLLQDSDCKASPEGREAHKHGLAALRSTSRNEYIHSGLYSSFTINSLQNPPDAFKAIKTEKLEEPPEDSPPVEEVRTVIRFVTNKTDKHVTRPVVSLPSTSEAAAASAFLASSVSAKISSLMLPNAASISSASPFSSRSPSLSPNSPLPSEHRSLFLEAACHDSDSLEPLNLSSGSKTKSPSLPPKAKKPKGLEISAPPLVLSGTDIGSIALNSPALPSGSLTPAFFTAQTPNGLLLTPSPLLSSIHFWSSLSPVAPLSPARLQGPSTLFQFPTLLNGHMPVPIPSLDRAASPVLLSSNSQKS
Outline: as §1

With TGCATG the binding signal (FLI1) was 1.12 fold enrichment (6-mer frequency, TF over GST control), the binding signal (ELK1) was 1.09 fold enrichment (6-mer frequency, TF over GST control) and the binding signal (GABPA) was 1.13 fold enrichment (6-mer frequency, TF over GST control). The binding signal (ERG) was 1.13 fold enrichment (6-mer frequency, TF over GST control), the binding signal (ELF1) was 1.15 fold enrichment (6-mer frequency, TF over GST control) and the binding signal (EHF) was 1.15 fold enrichment (6-mer frequency, TF over GST control). For the same sequence, the binding signal (SPI1) was 1.02 fold enrichment (6-mer frequency, TF over GST control), the binding signal (SPIB) was 1.14 fold enrichment (6-mer frequency, TF over GST control) and the binding signal (ELK3) was 1.14 fold enrichment (6-mer frequency, TF over GST control).

For AGCCTC, the binding signal (FLI1) was 1.39 fold enrichment (6-mer frequency, TF over GST control), the binding signal (ELK1) was 1.3 fold enrichment (6-mer frequency, TF over GST control) and the binding signal (GABPA) was 1.31 fold enrichment (6-mer frequency, TF over GST control). The binding signal (ERG) was 1.21 fold enrichment (6-mer frequency, TF over GST control), the binding signal (ELF1) was 1.25 fold enrichment (6-mer frequency, TF over GST control) and the binding signal (EHF) was 1.13 fold enrichment (6-mer frequency, TF over GST control). For the same sequence, the binding signal (SPI1) was 1.26 fold enrichment (6-mer frequency, TF over GST control), the binding signal (SPIB) was 1.07 fold enrichment (6-mer frequency, TF over GST control) and the binding signal (ELK3) was 1.21 fold enrichment (6-mer frequency, TF over GST control).

With GGTTTG the binding signal (FLI1) was 1.18 fold enrichment (6-mer frequency, TF over GST control), the binding signal (ELK1) was 1.15 fold enrichment (6-mer frequency, TF over GST control) and the binding signal (GABPA) was 1.24 fold enrichment (6-mer frequency, TF over GST control). The binding signal (ERG) was 1.13 fold enrichment (6-mer frequency, TF over GST control), the binding signal (ELF1) was 1.19 fold enrichment (6-mer frequency, TF over GST control) and the binding signal (EHF) was 1.22 fold enrichment (6-mer frequency, TF over GST control). The binding signal (SPI1) was 1.06 fold enrichment (6-mer frequency, TF over GST control), the binding signal (SPIB) was 1.01 fold enrichment (6-mer frequency, TF over GST control) and the binding signal (ELK3) was 1.2 fold enrichment (6-mer frequency, TF over GST control).

For CGCCCC, the binding signal (FLI1) was 1.12 fold enrichment (6-mer frequency, TF over GST control), the binding signal (ELK1) was 1.17 fold enrichment (6-mer frequency, TF over GST control) and the binding signal (GABPA) was 1.11 fold enrichment (6-mer frequency, TF over GST control). The binding signal (ERG) was 1.14 fold enrichment (6-mer frequency, TF over GST control), the binding signal (ELF1) was 1.22 fold enrichment (6-mer frequency, TF over GST control) and the binding signal (EHF) was 1.19 fold enrichment (6-mer frequency, TF over GST control). For the same sequence, the binding signal (SPI1) was 1.18 fold enrichment (6-mer frequency, TF over GST control), the binding signal (SPIB) was 1.1 fold enrichment (6-mer frequency, TF over GST control) and the binding signal (ELK3) was 1.18 fold enrichment (6-mer frequency, TF over GST control).
